As usually defined, the AC50 is the midpoint of the concentration-response curve, whichever way the signal moves.

Test [1] is described as follows: ATG_M_32_CIS: Attagene CIS-FACTORIAL HepG2 Assay for M32 Transcription Factor (Internal Marker) (AID 2282949).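 Note: background control marker of the multiplexed CIS panel rather than a real target.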 The note with it: HepG2 Attagene cis-factorial M32 reporter, mRNA; actives raise or lower the signal. Summed up:
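Following 24 h chemical exposure of HepG2 cells transiently expressing cis-promoter reporter constructs, reporter transcript levels were determined by RT-PCR with fluorescent labelling and capillary electrophoresis, then fitted bidirectionally against DMSO.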

Test [2] is described as follows: ATG_M_06_CIS: Attagene CIS-FACTORIAL HepG2 Assay for M06 Transcription Factor (Internal Marker) (AID 2282950). The following applies: HepG2 Attagene CIS-FACTORIAL M06 internal marker reporter; actives raise or lower the signal. Summed up:
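Steps: transfect HepG2 with multiplexed cis-element reporter constructs; dose chemical 24 h; extract RNA with DNase treatment; reverse-transcribe, PCR-amplify, 6-FAM label, HpaI digest; separate fragments by capillary electrophoresis. Activity fitted both directions versus DMSO.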

For test [3], the target named is Hypoxia-inducible factor 1-alpha (Homo sapiens) (UniProt Q16665). The test is described as follows: ATG_HIF1a_CIS: Attagene CIS-FACTORIAL HepG2 Assay for human Hypoxia Inducible Factor 1 (HIF1A) (AID 2282951). The following applies: HepG2 Attagene cis-factorial HIF1a reporter transcription; actives raise or lower the signal. In outline: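 Dosed 24 h, transfected HepG2 cells yielded total RNA whose reporter transcripts were RT-PCR-amplified and sized by capillary electrophoresis using fluorescent labelling; DMSO defined baseline, with gain and loss of signal both fitted.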
Hypoxia-inducible factor 1-alpha (Homo sapiens), sequence (Q16665 whole entry, looked up): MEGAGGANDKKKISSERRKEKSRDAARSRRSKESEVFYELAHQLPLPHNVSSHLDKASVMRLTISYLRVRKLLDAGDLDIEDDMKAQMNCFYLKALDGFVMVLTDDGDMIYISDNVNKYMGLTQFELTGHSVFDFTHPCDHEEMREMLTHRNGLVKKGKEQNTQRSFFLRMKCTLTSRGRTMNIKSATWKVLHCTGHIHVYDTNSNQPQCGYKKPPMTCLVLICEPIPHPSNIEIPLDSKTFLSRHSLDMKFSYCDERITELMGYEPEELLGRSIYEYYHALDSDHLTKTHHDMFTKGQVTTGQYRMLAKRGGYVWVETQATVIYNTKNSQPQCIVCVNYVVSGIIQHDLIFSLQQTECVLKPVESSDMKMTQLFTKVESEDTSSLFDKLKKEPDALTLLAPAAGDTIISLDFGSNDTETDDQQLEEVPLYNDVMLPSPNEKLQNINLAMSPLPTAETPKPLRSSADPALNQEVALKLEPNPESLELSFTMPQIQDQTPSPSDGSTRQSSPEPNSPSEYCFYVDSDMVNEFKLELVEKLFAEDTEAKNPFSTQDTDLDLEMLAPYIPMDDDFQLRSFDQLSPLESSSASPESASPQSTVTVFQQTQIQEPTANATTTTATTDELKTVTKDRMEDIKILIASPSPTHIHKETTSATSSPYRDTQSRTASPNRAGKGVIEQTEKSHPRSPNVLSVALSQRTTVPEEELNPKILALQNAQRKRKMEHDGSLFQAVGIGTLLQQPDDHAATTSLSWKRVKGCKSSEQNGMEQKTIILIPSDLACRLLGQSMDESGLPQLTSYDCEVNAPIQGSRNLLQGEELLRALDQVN

Test [4] deals with Hepatocyte nuclear factor 6 (Homo sapiens) (UniProt Q9UBC0). The test is described as follows: ATG_HNF6_CIS: Attagene CIS-FACTORIAL HepG2 Assay for human Hepatocyte Nuclear Factor 6 (HNF6) (AID 2282952). The note with it: HepG2 Attagene cis-factorial HNF6 reporter transcription; actives raise or lower the signal. Summed up: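 Cells are HepG2 carrying transiently transfected cis-promoter reporter units. Treatment lasts 24 h, after which reporter transcripts are reverse-transcribed, amplified, FAM-labelled and sized by capillary electrophoresis. DMSO serves as baseline.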
Hepatocyte nuclear factor 6 (Homo sapiens), sequence (Q9UBC0 whole entry, looked up): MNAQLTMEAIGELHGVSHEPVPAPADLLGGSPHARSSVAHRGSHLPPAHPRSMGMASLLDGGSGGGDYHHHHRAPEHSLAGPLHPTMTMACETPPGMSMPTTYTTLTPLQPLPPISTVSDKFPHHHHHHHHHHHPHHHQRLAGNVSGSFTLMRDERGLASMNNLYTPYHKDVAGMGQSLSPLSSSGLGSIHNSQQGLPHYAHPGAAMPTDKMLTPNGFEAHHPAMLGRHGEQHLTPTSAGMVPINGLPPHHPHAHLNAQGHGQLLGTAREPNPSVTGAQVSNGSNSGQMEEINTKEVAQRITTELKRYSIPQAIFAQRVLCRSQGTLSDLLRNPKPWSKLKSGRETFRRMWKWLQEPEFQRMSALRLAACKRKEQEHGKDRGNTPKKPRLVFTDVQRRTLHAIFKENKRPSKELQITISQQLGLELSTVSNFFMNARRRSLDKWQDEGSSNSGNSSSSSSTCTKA

The target of test [5] is Heat shock factor protein 1 (Homo sapiens) (UniProt Q00613). The test can be described thus: ATG_HSE_CIS: Attagene CIS-FACTORIAL HepG2 Assay for human Heat Shock Transcription Factor 1 (HSE) (AID 2282953). The following applies: HepG2 HSE cis-reporter, Attagene RNA transcription; actives raise or lower the signal. In outline: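 Cells were transfected with cis-element-driven reporter constructs, dosed for 24 h, then total RNA was reverse-transcribed and reporter cDNA amplified, FAM-labelled and digested with HpaI. Fragments were resolved by capillary electrophoresis; gain or loss was fitted against DMSO.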
Heat shock factor protein 1 (Homo sapiens), sequence (Q00613 whole entry, looked up, the tested form may be a part): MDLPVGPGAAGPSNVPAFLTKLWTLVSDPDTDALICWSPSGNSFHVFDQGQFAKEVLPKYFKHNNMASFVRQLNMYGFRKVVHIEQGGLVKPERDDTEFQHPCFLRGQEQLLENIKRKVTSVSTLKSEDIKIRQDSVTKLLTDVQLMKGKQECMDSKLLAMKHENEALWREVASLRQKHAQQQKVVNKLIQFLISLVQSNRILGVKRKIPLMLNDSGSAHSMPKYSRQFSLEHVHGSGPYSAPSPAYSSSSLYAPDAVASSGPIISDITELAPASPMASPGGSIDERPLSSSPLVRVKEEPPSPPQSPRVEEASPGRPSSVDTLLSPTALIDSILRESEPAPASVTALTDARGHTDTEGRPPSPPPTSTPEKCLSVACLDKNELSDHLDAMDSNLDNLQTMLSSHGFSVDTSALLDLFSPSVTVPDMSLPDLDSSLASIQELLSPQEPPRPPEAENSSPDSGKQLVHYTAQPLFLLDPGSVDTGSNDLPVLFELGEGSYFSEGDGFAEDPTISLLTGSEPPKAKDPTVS

Test [6] can be described thus: ATG_MRE_CIS: Attagene CIS-FACTORIAL HepG2 Assay for human Metal Responsive Element (MRE) (AID 2282954). The note with it: HepG2 MRE cis-reporter transcription, Attagene multiplex; actives raise or lower the signal. Summed up: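 HepG2 cells transiently transfected with multiple cis-element reporter units measure endogenous MTF1-driven transcription. After 24 h compound exposure, reporter mRNA is quantified by RT-PCR with 6-FAM labelling, HpaI digestion and capillary electrophoresis; bidirectional fits versus DMSO.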

Test [7] can be described thus: ATG_PBREM_CIS: Attagene CIS-FACTORIAL HepG2 Assay for human Phenobarbital-responsive Enhancer Module (PBREM) (AID 2282955). The note with it: HepG2 PBREM cis-reporter, Attagene multiplexed transcription; actives raise or lower the signal. In outline:
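Transfected liver-derived HepG2 cells exposed 24 h; PBREM reporter transcript quantified via RT-PCR and capillary electrophoresis, with activity in either direction referenced to DMSO.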

Test [8] deals with Paired box protein Pax-6 (Homo sapiens) (UniProt P26367). The test is described as follows: ATG_Pax6_CIS: Attagene CIS-FACTORIAL HepG2 Assay for human Paired Box 6 (PAX6) (AID 2282956). The note with it: HepG2 CIS-FACTORIAL PAX6 reporter transcription, RNA readout; actives raise or lower the signal. Summed up:
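After twenty-four hours of chemical exposure, transfected HepG2 cells are harvested for RNA. Cis-promoter reporter transcripts are amplified, fluorescently labelled and sized by capillary electrophoresis, with gain and loss of signal scored against DMSO.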

Test [9] in a line: ATG_PXRE_CIS: Attagene CIS-FACTORIAL HepG2 Assay for human Pregnane X Receptor Element (PXRE) (AID 2282957). The following applies: HepG2 Attagene CIS-FACTORIAL PXRE reporter, mRNA; actives raise or lower the signal. Summed up: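 Multiplexed cis-reporter assay in transiently transfected human HepG2 cells; 24 h chemical exposure. Reporter transcripts quantified by RT-PCR with fluorescent labeling and capillary electrophoresis.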

Test [10] is described as follows: ATG_PPRE_CIS: Attagene CIS-FACTORIAL HepG2 Assay for human Peroxisome Proliferator-activated Response Element (PPRE) (AID 2282958). The following applies: HepG2 PPRE cis-element reporter, Attagene transcription factor profiling; actives raise or lower the signal. Summed up: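 Measured endpoint: PPRE-controlled reporter mRNA, detected by RT-PCR and capillary electrophoresis fluorescence, from transiently transfected HepG2 cells 24 h after dosing. Curves fitted in both directions using DMSO baseline.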

Activity calls are given as the source filed them. Rule for the calls: active = hit-call score of the fitted dose curve at least 0.9, where 1 is the maximum; inactive = score below 0.9.

Paired box protein Pax-6 (Homo sapiens), sequence (P26367 whole entry, looked up): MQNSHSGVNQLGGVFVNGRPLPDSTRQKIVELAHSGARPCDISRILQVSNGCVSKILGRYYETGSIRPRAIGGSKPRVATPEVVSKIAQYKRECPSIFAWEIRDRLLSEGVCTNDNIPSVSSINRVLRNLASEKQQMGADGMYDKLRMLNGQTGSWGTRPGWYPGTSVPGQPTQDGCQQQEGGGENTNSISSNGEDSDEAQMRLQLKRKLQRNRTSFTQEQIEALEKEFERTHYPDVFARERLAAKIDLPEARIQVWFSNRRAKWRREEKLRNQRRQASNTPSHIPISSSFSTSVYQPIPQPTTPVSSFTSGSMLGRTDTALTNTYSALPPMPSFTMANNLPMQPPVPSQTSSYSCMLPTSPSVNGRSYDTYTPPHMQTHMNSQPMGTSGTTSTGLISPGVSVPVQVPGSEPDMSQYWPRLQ

As to `Cl[C@H]1OCCO[C@@H]1Cl`, the outcome in [1], in test [2], in test [4], in test [5], in [6] and in [7] was inactive. In addition, the call in test [8], in test [9] and in test [10] was inactive. Also, the AC50 in test [3] is 49.6 µM (active).
In the case of `CC(C)(c1ccc(O)c(-c2ccccc2)c1)c1ccc(O)c(-c2ccccc2)c1`, the call in [1], in test [2], in [3], in test [4], in test [5] and in test [7] was inactive. Moreover, the molecule was classed as inactive in [8] and in test [10]. Further, the AC50 in test [6] was 2.93 µM (active); in test [9], 0.965 µM (active).
Take `CC(C)(C#N)N=NC(C)(C)C#N`: the molecule was classed as inactive in [1], in test [2], in [3], in test [4], in test [5] and in [6]. For the same molecule, the outcome in [7], in test [8] and in test [10] was inactive. Also, in test [9], the AC50 is 79.6 µM (active).
On to `Clc1cccc(Cl)c1Cl`, for which the outcome in test [1], in test [2], in test [3], in test [4], in test [5] and in [6] was inactive. Further, the outcome in test [7], in [8], in test [9] and in test [10] was inactive.
For `CC(=Cc1ccccc1)[N+](=O)[O-]`, the outcome in test [1], in test [2], in [3], in test [4], in [6] and in test [10] was inactive. Moreover, the AC50 in test [5] was 4.41 µM (active); in test [7] it was 13.7 µM (active); in test [8], 11.1 µM (active); in test [9], 4.02 µM (active).
As to `CCCSP(=S)(OCC)Oc1ccc(SC)cc1` (stereo not given), the molecule was classed as inactive in test [1], in test [2], in [3], in test [4], in [5] and in test [6]. Moreover, the call in test [8] and in [10] was inactive. The AC50 in test [7] was 2.14 µM (active).
For `C=C(C)C(=O)OCCCCOC(=O)C(=C)C`, the molecule was called inactive in test [1], in [2], in test [3], in test [4], in test [5] and in test [6]. The result in test [7], in [8], in test [9] and in [10] was inactive.
On to `O=[N+]([O-])c1cccc2ccccc12`, for which the outcome in test [1], in test [2], in test [3], in [4], in [5] and in test [6] was inactive. For the same molecule, the outcome in [7], in test [8] and in [10] was inactive.
`CC(C)(c1ccccc1)c1cc(-n2nc3ccccc3n2)c(O)c(C(C)(C)c2ccccc2)c1`: the molecule was classed as inactive in test [1], in [2], in test [3], in [4], in test [5] and in [6]. Besides, the result in [7], in test [8] and in [10] was inactive. Moreover, the AC50 in [9] was 15.3 µM (active).
Take `CCCCCCCCCCCCBr`: the molecule was called inactive in test [1], in test [2], in test [3], in test [4], in test [5] and in [6]. Also, the outcome in test [7], in test [8] and in test [10] was inactive.
On to `Oc1cccc(-c2ccccc2)c1`, for which the molecule was classed as inactive in [1], in test [2], in test [3], in test [4], in [5] and in test [6]. The outcome in test [7], in test [8] and in test [10] was inactive. In addition, the AC50 in [9] was 27.2 µM (active).
With `C=CC(=O)OCC(COC(=O)C=C)(COC(=O)C=C)COC(=O)C=C`, the molecule was classed as inactive in test [1], in test [2], in test [3], in [4], in test [7] and in test [9]. Further, the molecule was classed as inactive in test [10]. The AC50 was 56.5 µM (active) in [5], 8.5 µM (active) in test [6] and 8.18 µM (active) in test [8].
Take `Oc1c(Br)cc(Br)cc1Br`: the molecule was called inactive in test [1], in test [2], in test [3], in test [4], in test [5] and in test [8]. The AC50 in test [6] was 78.7 µM (active); in test [7] it was 20.9 µM (active); in [9] it was 5.82 µM (active); in test [10], 51.2 µM (active).
As to `CCCCCCCCCCCCN(C)C`, the outcome in [1], in test [2], in test [3], in test [4], in [6] and in [7] was inactive. Further, the call in [8] and in test [10] was inactive. Further, the values for the AC50 in test [5] and in test [9] were 56.1 µM (active) and 58.6 µM (active), respectively.
With `C=CCc1ccccc1O`, the call in [1], in test [2], in [3], in test [4], in test [5] and in [6] was inactive. Besides, the molecule was classed as inactive in test [8].
With `CC(=O)C(F)(F)C(F)(F)F`, the molecule was classed as inactive in test [1], in test [2], in test [3], in test [4], in [5] and in test [6]. In addition, the result in [7], in [8], in test [9] and in test [10] was inactive.
Turning to `CC(C)(COCC1CO1)COCC1CO1` (stereo not given), the molecule was classed as inactive in test [1], in test [2], in test [3], in test [4], in test [5] and in [7]. Moreover, the molecule was classed as inactive in [8] and in [10]. In test [6], the concentration at half-maximal activity (AC50) is 100 µM (active).
As to `CNC(=O)N(C)c1nc2ccccc2s1`, the molecule was called inactive in [1], in test [2], in test [3], in [4], in test [5] and in test [6]. Besides, the outcome in test [7], in test [8] and in test [10] was inactive.
Consider `COc1ccc([N+](=O)[O-])cc1O`, for which the result in test [1], in test [2], in [3], in test [4], in [5] and in test [6] was inactive. The molecule was called inactive in test [8] and in [10].

These data come from PubChem BioAssay (EPA / NIEHS).
